{"source": "PubChem BioAssay (NCATS)", "note": "Inconclusive results are not listed. A call without a number means that no potency is given here. Calls of active or inactive are those of the source. Calls follow the shape of the dose curve; as a rule, active = well fitted cell-killing curve with a large enough effect; inconclusive = small, poorly fitted or top-dose-only effect, or effect the other way; inactive = no such curve, though single readings can be large or run the other way. Potency is read from the fitted curve at half-maximal effect.", "data": [{"assay": "Quantitative highthroughput screen to assess conditional lethalithy of SEM cells grown in RPMI1640 with unreated serum (RPMI+s) (AID 1963883); also: nearly all actives have a fitted effect of over 35% in size", "details": "SEM B-ALL cells, CellTiter-Glo viability, 48 h; series mostly up to 45.8 µM", "source_text": "Assay Provider: Jason Cantor Ph.D.\nDepartment of Biochemistry\nUniversity of Wisconsin-Madison, Madison, WI, USA\nChemical screening studies have identified drug sensitivities across hundreds of cancer cell lines but most putative therapeutics fail to translate. Discovery and development of drug candidates in models that more accurately reflect nutrient levels in human blood is a major challenge. Here we performed high-throughput screens in conventional versus Human Plasma-Like Medium (HPLM) to identify compounds that were \"missed\" when screening using the artificial culture condition. Sets of conditional anticancer compounds spanned phases of clinical development and included non-oncology drugs were assessed. […] We also traced conditional phenotypes for several chemotherapeutics to availability of HPLM-specific metabolites and confirmed others for compounds whose reported targets are encoded by nonessential genes. Our findings establish generalizable strategies for exploiting conditional lethality in HPLM to reveal therapeutic candidates and mechanisms of action in cancer cells.\nDescribed herein are the results of each viability screens against three cell lines: NOMO1 (an acute myeloid leukemia cell line); P12-Ichikawa (a T-cell acute lymphoblastic leukemia); and SEM (a B-cell ALL). Each assay was screened using 3 different cell culture media: homemade human plasma-Like medium with 10% dialyzed fetal bovine serum (HPLM+ds); RPMI1640 with 10% untreated FBS and 5mM glucose (RPMI+s); and RPMI1640 with 10% dialyzed fetal bovine serum and 5 mM glucose (RPMI+ds).\nPROTOCOL TABLE (as described by Inglese J, Shamu CE and Guy RK. 2007)\nSEQUENCE No. (e.g., 1, 2, 3, etc.); […] (e.g., Cells, Incubation, Reagent, etc.); VALUE and DESCRIPTION.\n1; Cells; 5 uL; white, solid bottom 1536-well Greiner assay plate.\n2; Compounds; 23 nL; Kalypsis pin tool (Wako USA) equipped with a 1536-well pin head to transfer to the assay plates.\n3; Incubation; 48 hours; 37C incubation.\n4; Reagent; 3 uL; CellTiter Glo (Promega).\n5; Incubation; 5 min, room temperature\n6; Detection; Luminescence, Viewlux PerkinElmer.\nNOTES (numbers refer to Sequence numbers above)\n1. Briefly, 5 ul of cell reagent was dispensed using a Multidrop Combi Dispenser. The NOMO1 and SEM cells were plated at 500 cells/well and the P12-Ichikawa line at 1000 cells/well.\n2. After seeding the cells, 23 nL of MIPE 4.1 library compounds (in DMSO) were added to each plate using a Kalypsys 1536 Pintool dispenser. Bortezomib at final concentration of […] and DMSO were added to each plate as positive and negative controls respectively. For each screen, MIPE 4.1 compounds were added over an eleven-point concentration range […] in 3-fold dilutions.\n3. Each plate was covered with a stainless steel gasketed lid to prevent evaporation and incubated for 48 hour at 37C, 95% relative humidity, and 5% CO2.\n4-5. Three microliter CellTilter-GloTM luminescent substrate mix (Promega) reagent was added to the assay plate and incubated at room temperature for 5 min.\n6. The luminescence signal was measured using a ViewLux (PerkinElmer) multiplate reader with a 2 second exposure time per plate. Data for each compound were normalized as percent viability such that measurements for DMSO and the empty well controls in each plate were defined as 100% and 0%, respectively.", "values": [{"smiles": "CN(C)CCc1c[nH]c2ccc(Cn3cncn3)cc12", "Potency": "132 nM (active)"}, {"smiles": "Fc1ccc([C@@H]2CCNC[C@H]2COc2ccc3c(c2)OCO3)cc1", "Potency": "14800 nM (active)"}, {"smiles": "CNC1[C@H](O)C(O[C@@H]2C(O)C(O[C@H]3O[C@H]([C@@H](C)NC)CC[C@H]3N)[C@@H](N)C[C@H]2N)OC[C@]1(C)O", "note": "(stereo not given in full)", "Potency": "inactive"}, {"smiles": "O=c1[nH]cnc2[nH]ncc12", "Potency": "inactive"}, {"smiles": "CNC(=O)c1ccc(N2C(=S)N(c3ccc(C#N)c(C(F)(F)F)c3)C(=O)C2(C)C)cc1F", "Potency": "inactive"}, {"smiles": "CCCc1nc2c(C)cc(-c3nc4ccccc4n3C)cc2n1Cc1ccc(-c2ccccc2C(=O)O)cc1", "Potency": "inactive"}, {"smiles": "CC[C@H]1OC(=O)[C@H](C)[C@@H](O[C@H]2C[C@@](C)(OC)[C@@H](O)[C@H](C)O2)[C@H](C)[C@@H](O[C@@H]2O[C@H](C)C[C@H](N(C)C)[C@@H]2O)[C@](C)(OC)C[C@@H](C)C(=O)[C@H](C)[C@@H](O)[C@]1(C)O", "Potency": "inactive"}, {"smiles": "Cc1cc(NC(=O)Nc2ccc(N(C)C)cc2)c2cc(F)cc(F)c2n1", "Potency": "inactive"}, {"smiles": "C[C@]12C=CC(=O)C=C1CC[C@@H]1[C@@H]2C(=O)C[C@@]2(C)[C@H]1CC[C@]2(O)C(=O)CO", "Potency": "inactive"}, {"smiles": "O=C(NC(Cc1cc(=O)[nH]c2ccccc12)C(=O)O)c1ccc(Cl)cc1", "note": "(stereo not given)", "Potency": "inactive"}, {"smiles": "O=C(C=Cc1ccc(CN(CCO)CCc2c[nH]c3ccccc23)cc1)NO", "Potency": "264 nM (active)"}, {"smiles": "Cc1coc2c1C(=O)C(=O)c1c-2ccc2c1CCCC2(C)C", "Potency": "inactive"}, {"smiles": "CN(C)C(=O)c1ccc(S(=O)(=O)c2ccc(NC(=O)[C@@](C)(O)C(F)(F)F)c(Cl)c2)cc1", "Potency": "11800 nM (active)"}, {"smiles": "Cc1ccc(CN2CCNCC2)cc1NC(=O)CNc1ccc(F)c(F)c1", "Potency": "inactive"}, {"smiles": "CCOC(=O)N1CCN([N+]([O-])=NOc2ccc([N+](=O)[O-])cc2[N+](=O)[O-])CC1", "Potency": "4180 nM (active)"}, {"smiles": "O=C(CCCCCCC(=O)Nc1ccc([C@H]2O[C@@H](CSc3nc(-c4ccccc4)c(-c4ccccc4)o3)C[C@@H](c3ccc(CO)cc3)O2)cc1)NO", "Potency": "7430 nM (active)"}, {"smiles": "C[C@](Cc1c[nH]c2ccccc12)(NC(=O)OC1C2CC3CC(C2)CC1C3)C(=O)NC[C@H](NC(=O)CCC(=O)O)c1ccccc1", "note": "(stereo not given in full)", "Potency": "inactive"}, {"smiles": "O=c1c(-c2ccc(O)cc2)coc2cc(OC3O[C@H](CO)[C@H](O)[C@H](O)[C@H]3O)cc(O)c12", "note": "(stereo not given in full)", "Potency": "inactive"}, {"smiles": "CC(C)N1[N]C(=C2C=c3cc(O)ccc3=N2)c2c(N)ncnc21", "Potency": "2960 nM (active)"}, {"smiles": "N=C(N)c1ccc2cc(OC(=O)c3ccc(N=C(N)N)cc3)ccc2c1", "Potency": "inactive"}, {"smiles": "COc1nc(-c2ccc3c(c2)OCO3)n(-c2ccc(NC(=O)CSc3ccccc3)cc2)n1", "Potency": "inactive"}, {"smiles": "COc1ccccc1-c1cccc(-c2c(O)c3cc(C#N)c(Cl)cc3[nH]c2=O)c1", "Potency": "2700 nM (active)"}, {"smiles": "CCCC1OC2C[C@@H]3[C@H]4CCC5=CC(=O)C=C[C@]5(C)[C@H]4C(O)C[C@]3(C)[C@]2(C(=O)CO)O1", "note": "(stereo not given in full)", "Potency": "187 nM (active)"}, {"smiles": "Cc1[nH]c2ccccc2c1CCNCc1ccc(C=CC(=O)NO)cc1", "Potency": "264 nM (active)"}, {"smiles": "CC(C)N(CC[C@H](c1ccccc1)c1cc(CO)ccc1O)C(C)C", "Potency": "inactive"}, {"smiles": "Cc1ccccc1N1C(=O)c2cc(S(N)(=O)=O)c(Cl)cc2NC1C", "note": "(stereo not given)", "Potency": "inactive"}, {"smiles": "CN(CCOc1ccc(CC2SC(=O)NC2=O)cc1)c1ccccn1", "note": "(stereo not given)", "Potency": "inactive"}, {"smiles": "C[C@H](CCC(=O)O)[C@H]1CCC2C3C[C@H](O)[C@@H]4C[C@H](O)CC[C@]4(C)C3CC[C@@]21C", "note": "(stereo not given in full)", "Potency": "inactive"}, {"smiles": "CCc1c2c(nc3ccc(O)cc13)-c1cc3c(c(=O)n1C2)COC(=O)[C@]3(O)CC", "Potency": "8.3 nM (active)"}, {"smiles": "COc1ccccc1N1CCN(CCN(C(=O)C2CCCCC2)c2ccccn2)CC1", "Potency": "inactive"}, {"smiles": "NCCCC(O)(P(=O)(O)O)P(=O)(O)O", "Potency": "2960 nM (active)"}, {"smiles": "CCN(c1ccccc1)c1cc(NC)[n+](C)c(C)n1", "Potency": "inactive"}, {"smiles": "Clc1cccc(Cl)c1NC1=NCCN1", "Potency": "inactive"}, {"smiles": "Cc1cc(N2CCOCC2)cc2[nH]c(-c3c(NC[C@@H](O)c4cccc(Cl)c4)cc[nH]c3=O)nc12", "Potency": "1660 nM (active)"}, {"smiles": "CCCCC(F)(F)[C@@]1(O)CC[C@H]2[C@H](CC(=O)[C@@H]2CCCCCCC(=O)O)O1", "Potency": "inactive"}, {"smiles": "COc1ccc(C2CNC(=O)C2)cc1OC1CCCC1", "note": "(stereo not given)", "Potency": "inactive"}, {"smiles": "O=C(N[C@H](CO)[C@H](O)c1ccc([N+](=O)[O-])cc1)C(Cl)Cl", "Potency": "inactive"}, {"smiles": "C[C@@H](NCCCc1cccc(C(F)(F)F)c1)c1cccc2ccccc12", "Potency": "inactive"}, {"smiles": "CCc1cccc(CC)c1NC(=O)N1Cc2[nH]nc(NC(=O)c3ccc(N4CCN(C)CC4)cc3)c2C1", "Potency": "1660 nM (active)"}, {"smiles": "CC1COc2c(N3CCN(C)CC3)c(F)cc3c(=O)c(C(=O)O)cn1c23", "note": "(stereo not given)", "Potency": "inactive"}]}]}
